Measured values: PubChem BioAssay (EPA / NIEHS)
Inconclusive results are not listed. Calls of active or inactive are those of the source. The calls were made as follows: active = hit-call score of the fitted dose curve at least 0.9, where 1 is the maximum; inconclusive = response in the unintended direction; inactive = score below 0.9.

Target: human Phosphatase and Tensin Homolog (PTEN), PTEN (gene 5728) (UniProt P60484)
Assay: NVS_ENZ_hPTEN: NovaScreen (NVS) Enzymatic Assay for human Phosphatase and Tensin Homolog (PTEN) (AID 2283203)
In short: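 Cell-free recombinant human PTEN with fluorescent substrate; product separated by electrophoretic mobility shift and read by fluorescence 1 h after dosing. Primary screen in duplicate at 25 uM, actives followed in concentration series versus DMSO.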

human Phosphatase and Tensin Homolog (PTEN), PTEN (gene 5728), sequence (P60484 whole entry, looked up): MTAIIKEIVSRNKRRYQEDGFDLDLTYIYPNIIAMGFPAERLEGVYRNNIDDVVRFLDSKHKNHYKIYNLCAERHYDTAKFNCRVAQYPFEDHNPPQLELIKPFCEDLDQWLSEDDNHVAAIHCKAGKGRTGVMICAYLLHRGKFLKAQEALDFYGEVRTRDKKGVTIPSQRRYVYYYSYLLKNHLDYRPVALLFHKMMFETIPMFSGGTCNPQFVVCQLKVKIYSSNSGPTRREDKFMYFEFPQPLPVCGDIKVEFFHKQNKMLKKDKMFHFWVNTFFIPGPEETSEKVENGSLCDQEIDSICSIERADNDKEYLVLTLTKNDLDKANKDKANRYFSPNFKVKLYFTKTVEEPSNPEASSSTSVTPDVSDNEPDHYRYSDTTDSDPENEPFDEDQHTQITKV

| Structure (SMILES) | outcome | AC50 |
| --- | --- | --- |
| COc1ccc(CCN2CCC(Nc3nc4ccccc4n3Cc3ccc(F)cc3)CC2)cc1 | inactive | – |
| NC(=O)c1ccccc1Cl | inactive | – |
| N#Cc1ccc(CC(=NNC(=O)Nc2ccc(OC(F)(F)F)cc2)c2cccc(C(F)(F)F)c2)cc1 | inactive | – |
| Cc1ccc(N)c([N+](=O)[O-])c1 | – | 25 µM (active) |
| C=CC(=O)OCC(Br)CBr (stereo unspecified) | inactive | – |
| O=C1OC2(c3ccc(O)cc3Oc3cc(O)ccc32)c2ccccc21 | inactive | – |
| O=C1C=CC(=O)O1 | inactive | – |
| CO[Si](OC)(c1ccccc1)c1ccccc1 | inactive | – |
| C#C[C@]1(O)CC[C@H]2[C@@H]3CCC4=Cc5oncc5C[C@]4(C)[C@H]3CC[C@@]21C | – | 25 µM (active) |
| CCC(=O)O | inactive | – |
| Nc1ccc(F)c([N+](=O)[O-])c1 | inactive | – |
